# Where “and” joins values, the source holds several entries; their conditions need not be identical. Identical values can stand only once. About 83,000 compounds went through this panel and 20% of them were active in at least one assay; those are over-represented in the sample as a whole.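 Note: values are percent growth. 100 is the growth of untreated cells, values between 100 and 0 indicate rising inhibition; between -100 and 0 indicates cell death.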 Calls of active or inactive are those of the source. The calls were made as follows: active = growth percent below 10; inactive = the rest.
# Test system: UACC-62 melanoma
# Experiment: NCI-60 one-dose screen, 48 h (100 = growth as untreated, 0 = no growth, -100 = all killed)
# Conditions: 10 µM unless noted
row,Structure (SMILES),growth
1,COc1ccc2nc(N/N=C/c3ccc(C)s3)cc(C)c2c1,-97.7% [100 µM] (active) and -100% [100 µM] (active)
2,COc1ccc2c(=O)c(-c3cc4c(cc3OC)OCO4)coc2c1,30.1% [100 µM] (inactive) and 25.3% [100 µM] (inactive)
3,N#Cc1nc(-c2cccc(-c3nc(C#N)c(N)o3)n2)oc1N,89.4% [100 µM] (inactive) and 63.8% [100 µM] (inactive)
4,COC(=O)C(=O)C(C(=O)C(=O)Nc1ccccc1C(C)=O)c1nc2ccc(C(=O)c3ccccc3)cc2[nH]c1=O (centres undefined),48.7% [100 µM] (inactive) and 10.4% [100 µM] (inactive)
5,C/C=C1\NC(=O)[C@H]2CSSCCC=C[C@H](CC(=O)N[C@H](C(C)C)C(=O)N2)OC(=O)[C@H](C(C)C)NC1=O,-83.2% [0.1 µM] (active) and -98.1% [0.1 µM] (active)
6,C=C1C(=O)OC2/C=C(\CO)CC/C=C(\CO)CC(OC(=O)C(C)C)C12 (centres undefined),-89.5% [100 µM] (active) and -98.8% [100 µM] (active)
7,O=C1NC(N/N=C\c2ccccc2)=N/C1=C/c1ccc(Cl)cc1,-9.96% [100 µM] (active) and 107% [100 µM] (inactive)
8,CC1C2(C)OC(=N)C(C#N)(C(c3cccc([N+](=O)[O-])c3)O2)C1(C#N)C#N (centres undefined),100% [100 µM] (inactive)
9,CC1(C)S[C@H](CN)N[C@H]1C(=O)OC(c1ccccc1)c1ccccc1,34.2% [100 µM] (inactive) and -100% [100 µM] (active)
10,CCCCCCCCCC(=O)CC(=O)c1c(O)cc(O)cc1O,-97.6% [75 µM] (active) and -88.4% [75 µM] (active)
11,Cc1ccc(NC(=O)/C(Cc2cc(=O)oc3cc(O)ccc23)=N\NC(C)(C)C)cc1C,87.9% [100 µM] (inactive) and 92.2% [100 µM] (inactive)
12,COc1cc([C@H]2OC[C@@H]3C(c4cc(OC)c5c(c4)OCO5)OC[C@H]23)cc(OC)c1OC (some centres undefined),66.5% [100 µM] (inactive) and 25.8% [100 µM] (inactive)
13,CC(=N\N=C\c1ccccn1)/C(C)=N/N=C/c1ccccn1,86% [100 µM] (inactive) and 54.1% [100 µM] (inactive)
14,Cc1ccc(C)c(NC(=O)/C(=N\N)C(c2cnc3ccc([N+](=O)[O-])cc3n2)[N+](=O)[O-])c1 (centres undefined),46.3% [100 µM] (inactive) and 15.7% [100 µM] (inactive)
15,CNC(=S)c1nnsc1N,70.7% [100 µM] (inactive) and -2.69% [100 µM] (active)
16,C/C(=C\COc1cc(O)c2c(c1)C(=O)c1cc(C)cc(O)c1C2=O)CCC1OC1(C)C (centres undefined),41.3% [100 µM] (inactive) and 6.17% [100 µM] (active)
17,Cc1ccc(OCC2OC(n3cnc4nc(Cl)nc(Cl)c43)CC2Oc2ccc(C)cc2)cc1 (centres undefined),-72.2% [100 µM] (active) and -100% [100 µM] (active)
18,COc1ccc(C)cc1NC(=S)C#N,74.4% [100 µM] (inactive) and 31.4% [100 µM] (inactive)
19,Cc1ccc(OCC2OC(n3cnc4nc(N)nc(Cl)c43)CC2Oc2ccc(C)cc2)cc1 (centres undefined),50.4% [100 µM] (inactive) and -64% [100 µM] (active)
20,N#Cc1c(N)oc(-c2cccc([N+](=O)[O-])c2)c1C#N,-82.9% [100 µM] (active) and -75% [100 µM] (active)

row,Structure (SMILES),growth
1,COc1cc2c(cc1C1COc3cc4occc4cc3C1=O)OCO2 (centres undefined),62.1% [100 µM] (inactive) and 73.4% [100 µM] (inactive)
2,N#CC1(C#N)C2CCCCC23OC(=N)C1(C#N)C(c1ccco1)O3 (centres undefined),-50.9% [100 µM] (active)
3,CCCCCCCCCC(O)CC(=O)c1c(O)cccc1O (centres undefined),-96.8% [100 µM] (active) and -100% [100 µM] (active)
4,O=c1c2ccccc2nc(-c2ccccc2)n1/N=C/c1ccccc1[N+](=O)[O-],54.7% [100 µM] (inactive) and 24.5% [100 µM] (inactive)
5,COC(=O)C(C(=O)C(=O)NC1Nc2ccc(C)cc2S1)c1nc2ccc(Cl)cc2[nH]c1=O (centres undefined),77.4% [100 µM] (inactive) and 58.3% [100 µM] (inactive)
6,O=C1c2ccccc2-c2c1c1ccccc1c(=O)n2CCO,-21.8% [100 µM] (active) and -78.7% [100 µM] (active)
7,COc1cc2oc3c(c(=O)c2c(O)c1/C=C/C(C)C)CCC(C)(C)Oc1cc(O)ccc1-3,-23.1% [100 µM] (active) and -100% [100 µM] (active)
8,O=C1c2cccnc2-c2nccc3ccnc1c23,-95.5% [100 µM] (active) and -100% [100 µM] (active)
9,CC(=Nc1ccncc1)C(C)=Nc1ccncc1,-98.5% [100 µM] (active) and -100% [100 µM] (active)
10,COC(=O)c1cc(C#N)[nH]c1-c1ccsc1,67.3% [100 µM] (inactive) and 25.1% [100 µM] (inactive)
11,O=C1CC(c2ccccc2)NCCCCN2CC(CN1)C(C(O)c1ccccc1)C2=O (centres undefined),72.5% [100 µM] (inactive) and 81.1% [100 µM] (inactive)
12,CCCCC1C(=O)N(c2ccc(S(=O)(=O)Nc3ccccn3)cc2)N(c2ccc(O)c(C(=O)O)c2)C1=O (centres undefined),105% [100 µM] (inactive) and 96.1% [100 µM] (inactive)
13,N/N=C(\C(=O)Nc1ccc([N+](=O)[O-])cc1)C(C1=Nc2cc([N+](=O)[O-])ccc2NC1)[N+](=O)[O-] (centres undefined),42.3% [100 µM] (inactive) and 14.7% [100 µM] (inactive)
14,N#CC1(C#N)C2CCCCC23OC(=N)C1(C#N)C(c1ccccc1)O3 (centres undefined),-40.1% [100 µM] (active)
15,CSc1nc(Br)nc2ncn(C3CC(Oc4ccc(C)cc4)C(COc4ccc(C)cc4)O3)c12 (centres undefined),84.5% [100 µM] (inactive) and -65.3% [100 µM] (active)
16,CC(=O)c1ccc(NC(=O)/C(CC(=O)/C=C/c2ccccc2)=N/NC(N)=S)cc1,91.1% [100 µM] (inactive) and 43.7% [100 µM] (inactive)
17,COc1ccc2cc1Oc1ccc(cc1)CC1c3cc(OC)c(cc3CCN1C)Oc1c(OC)c(OC)cc3c1C(C2)N(C)CC3 (centres undefined),-46.8% [75 µM] (active) and -87.8% [75 µM] (active)
18,CO/C(N)=C(\C#N)N=Cc1ccc2ccccc2c1,-20.4% [100 µM] (active) and 1.77% [100 µM] (active)
19,C=CCNC1=C2C[C@@H](C)C[C@@H](OC)[C@@H](OC(=O)CCCN)[C@H](C)/C=C(\C)[C@@H](OC(N)=O)[C@H](OC)/C=C\C=C(/C)C(=O)NC(=CC1=O)C2=O,-57.7% [100 µM] (active) and -64.4% [100 µM] (active)

# From PubChem BioAssay (NCI)
